Results on 40 compounds are retold here after PubChem BioAssay (NCI).

SMILES strings stand for the structures. This is part of a sample that, as a whole, favours compounds with a hit. Of some 83,000 tested, about 20% had one in any assay.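 Interpretation: 100, growth as untreated; towards 0, rising growth inhibition; 0, no net growth; 0 to -100, cell death. Compounds scoring below 10 were considered active.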 Active and inactive are the calls of the source.

For this test, the system named is TK-10 renal. As to the kind of experiment: NCI-60 one-dose screen, 48 h (100 = growth as untreated, 0 = no growth, -100 = all killed). The note with it: 10 µM unless noted. The protocol: Growth inhibition of the TK-10 human tumor cell line is measured as a screen for anti-cancer activity. Cells are grown in 96 well plates and exposed to the test compound for 48 hours. Compounds are tested at a single concentration, which is 10^-5 M for most compounds. The reported endpoint is percent growth (GI% or GIPRCNT), where numbers from 0 - 100% represent growth inhibition, and numbers from -100% - 0 represent cell death. For example, a value of 40 represents 60% growth inhibition. A value of 0 means no net growth occurred over the course of the experiment. A value of -40 indicates 40% of cells at the beginning of the experiment died by the end of the experiment. A value of -100 means all cells are dead at the end of the experiment.
NCI-60 Human Tumor Cell Lines Screen was performed using the standard one-dose NCI protocol, which is described in more detail at https://dtp.cancer.gov/discovery_development/nci-60/default.htm.
Compounds with GIPRCNT values below 10 were considered active. Activity score was based on GIPRCNT using the following formula: […]
Score is 0 for GIPRCNT values of 100 or above, 50 for GIPRCNT values of 0, and 100 for GIPRCNT values of -100.
Regarding `O=C1OCCCCCCCCCC#Cc2ccccc21`, the growth was 122% (inactive).

Regarding `Clc1ccc2c(Nc3ccc4oc(NCCN5CCCC5)nc4c3)ccnc2c1`, the growth is 103% (inactive). With `O=C1c2ccccc2C(=O)c2c1cccc2-n1nnc2ccccc21` the figure was 121% (inactive).

Turning to `CCOc1cccc(C2CC(=O)Nc3cc4c(cc32)OCO4)c1` (stereo not given), the growth was 86.2% (inactive).

For the compound `Cc1cc(CC(=O)O)n(C)c1C(=O)c1ccc(Cl)cc1`, the growth was 108% (inactive). With `[O-]/[N+](=C\C=C\c1ccccc1)c1ccccc1` the figure was 144% (inactive). The same measure for `N#Cc1ccc(NC(=O)Nc2ccc(Oc3ccc(NC(=O)Nc4ccc(C#N)cc4)cc3)cc2)cc1`: 37.9% (inactive); for `O=C(O)c1ccc(NC(=O)c2ccc(Nc3ccnc(C(F)(F)F)c3)cc2)cc1`: 105% (inactive); for `O=C(/C=C/c1ccccc1)CC(c1ccccc1)N1CCOCC1` (stereo not given): 77% (inactive). The same measure for `Nc1nc(N)c([N+](=O)[O-])c(=O)[nH]1`: 94.6% (inactive). Consider `COc1cc(C2NC(c3ccc(Cl)cc3)C(C)/C(=N/NC(N)=S)C2C)cc(OC)c1OC` (stereo not given), for which the growth was 103% (inactive).

On to `O=C1CC(C(F)(F)F)=NN1C(=O)c1nn(-c2ccc(Cl)cc2)cc1O`, for which the growth is 122% (inactive). For the compound `COc1ccc2[nH]cc(/C=C3/C(=O)Nc4ccc(Cl)cc43)c2c1`, the growth was 22.2% (inactive). The same measure for `O=Nc1ccc(O)c(=O)cc1`: 14.6% (inactive); for `O=C(Nc1ccccc1Cl)c1cnc2ccc(C3CCNCC3)cn12`: -13.2% (active). In the case of `O=C1CCCN1C1CCN(Cc2cc3ccccc3[nH]c2=O)c2ccccc21` (stereo not given), the growth is 93.3% (inactive). With `COc1ccc(-c2cc(C(=O)Nc3nc4cc(C)c(C)cc4s3)nc3cc(-c4ccccc4)nn23)cc1OC`, the growth is 125% (inactive). The same measure for `O=Cc1c[nH]c2ccc(NC(=O)OCc3ccccc3)cc12`: 88.1% (inactive); for `CCN1C(=O)c2ccc3c4c(ccc(c24)C1=O)C(=O)N(CCCNCc1ccccc1OC)C3=O`: -28.3% (active); for `ClC1=C(Cl)C(=C2C(Cl)=C(Cl)C(Cl)=C2Cl)C(Cl)=C1Cl`: 94.1% (inactive). Take `CN1CCN(Cc2ccc(NC(=O)c3[nH]ncc3Nc3ccnc4ccnn34)cc2)CC1`: the growth is 103% (inactive). For `COc1ccc(OC)c(NC(=O)c2cc3oc4ccccc4c3cc2O)c1`, the growth is 135% (inactive).

`CC(=O)Nc1ccc2c(c1)Cc1c(F)c(F)c(F)c(F)c1-2`: the growth was 84.7% (inactive). As for `CCOc1cc(-c2ccc[nH]2)[nH]c1/C=C1\N=C(C)C(C(=O)OC)=C1C`, the growth is -85.8% (active). The same measure for `CCOc1nc(-c2ccccc2)cc2c(O)c(C(=O)n3nc(C)cc3C)[nH]c(=O)c12`: 108% (inactive); for `Cc1ccc(C(=O)Nc2ccc(Cl)cc2C(=O)NCc2ccccc2)cc1`: 105% (inactive); for `CCOC(=O)c1c(NC(=O)C2CCCCC2C(=O)O)sc2c1CCCC2` (stereo not given): 113% (inactive). With `CN(CC(=O)Nc1nc2ccccc2[nH]1)S(=O)(=O)c1ccc(Cl)cc1`, the growth was 118% (inactive). In the case of `CC(=O)c1cc(C(=O)c2ccc3c(c2)Sc2ccccc2N3)c2c(C)cc(C)cn12`, the growth is 34.6% (inactive).

On to `COc1cc([C@@H]2c3cc4c(cc3C(O[C@@H]3O[C@@H]5CO[C@@H](c6cccs6)OC5[C@H](O)[C@H]3O)C3COC(=O)[C@@H]32)OCO4)cc(OC)c1O` (stereo not given in full), for which the growth is -54.7% (active). The same measure for `CCOc1cc(C(C)(C)C)ccc1C1=N[C@H](c2ccc(Cl)cc2)[C@H](c2ccc(Cl)cc2)N1C(=O)N1CCN(CC#Cc2cccc3c2CN([C@@H]2CCC(=O)NC2=O)C3=O)CC1`: 49% (inactive); for `COc1ccc(-c2cncn2-c2ccc(-c3nc4cc(OC)c(OC)c(OC)c4s3)cc2)cc1N`: 83.3% (inactive); for `CCn1c2ccccc2c2ccc(C(C)=O)cc21`: 105% (inactive). With `COc1ccc(-c2c(-c3cc(OC)c(OC)c(OC)c3)noc2N)cc1` the figure was 67.3% (inactive); with `O=C(CN1CCCCC1)Sc1nnc2sc3ccccc3n12`, 122% (inactive). `CC1=CSC2=NCCN12`: the growth was 97.7% (inactive). With `O=C(C(=O)N1CCOCC1)c1ccc(OC2OC(CO)C(O)C(O)C2O)cc1` (stereo not given) the figure was 101% (inactive); with `O=C(C(Br)Br)C(Br)C(Br)c1ccccc1` (stereo not given), 27.7% (inactive). With `COc1ccc(-c2cc(Cc3cccs3)c(=O)n(Cn3cncn3)n2)cc1` the figure was 113% (inactive); with `Cn1cc(-c2csc(-c3cn(C)c4ncccc34)n2)c2cc(Br)cnc21`, 115% (inactive).
